Measured values: PubChem BioAssay (Tox21)
Results filed as inconclusive are left out. Active and inactive are the calls of the source. Unless noted, calls come from the whole dose curve.

Assays:
[1] = Nuclear factor erythroid 2-related factor 2/antioxidant responsive element (Nrf2/ARE) small molecule agonists: qHTS cell viability counter screen in human keratinocytes (AID 1919968; active = well fitted curve in the direction sought with a large enough effect in the repeat runs; an effect the other way counts as inactive or inconclusive; note: nearly all actives have a fitted effect of over 55% in size; note: potency is the fitted concentration of half-maximal effect)
Procedure, shortened: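 CellTiter-Fluor fluorescence, read 1 h after reagent, gave viability in the same wells as the ARE-luciferase assay. KeratinoSens cells (1,500/well) had 23 h compound exposure at 37 C/5% CO2 following 5 h plating.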

[2] = Nuclear factor erythroid 2-related factor 2/antioxidant responsive element (Nrf2/ARE) small molecule agonists: luciferase reporter gene qHTS assay in human keratinocytes (AID 1919969); note: nearly all actives have a fitted effect of over 35% in size; note: potency is the fitted concentration of half-maximal effect
[3] = target: Gonadotropin-releasing hormone receptor (Homo sapiens) (UniProt P30968); experiment: Human gonadotropin-releasing hormone receptor (GnRHR) small molecule agonists, calcium flux assay in GnRHR-HEK293 cells (AID 1920063); note: nearly all actives have a fitted effect of over 35% in size
Procedure, shortened: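 Agonist mode: compounds at 15 concentrations, in triplicate, went onto calcium dye-loaded GnRHR-HEK293 cells. Intracellular calcium was then followed as 480/540 nm fluorescence at 1 s intervals over 3 min.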

[4] = target: KiSS-1 receptor (Homo sapiens) (UniProt Q969F8); experiment: Human kisspeptin (KISS1R) small molecule agonists, calcium flux assay in KISS1R-HEK293 cells (AID 1920064; active = well fitted curve in the direction sought with a large enough effect in the repeat runs; an effect the other way counts as inactive or inconclusive)
Procedure, shortened: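 Agonist mode: intracellular calcium rise tracked at 1 s intervals over 3 min (480/540 nm) immediately after compound addition to dye-loaded KISS1R-HEK293 stable cells. Each compound tested at 15 concentrations in triplicate.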

[5] = G protein-coupled receptor (GPCR) small molecule agonists, calcium flux assay: HEK293 wild type cell line counter screen (AID 1920065)
Procedure, shortened: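 Calcium flux counter screen: compound added in agonist mode at 15 concentrations in triplicate to dye-loaded parental HEK293 cells. Fluorescence (480/540) read kinetically for 3 min; ATP served as positive control.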

[6] = p53 small molecule agonists, cell-based qHTS assay with rat liver microsomes (AID 1963578); note: potency is the fitted concentration of half-maximal effect
Procedure, shortened: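 Fluorescence from a beta-lactamase reporter under a p53 response element was measured after cells had been incubated 16 h at 37 C with test compound and rat liver microsomes plus NADPH (0.5 mg/mL final each).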

[7] = p53 small molecule agonists, cell-based qHTS assay with human liver microsomes: qHTS cell viability counter screen (AID 1963579); note: nearly all actives have a fitted effect of over 45% in size; note: potency is the fitted concentration of half-maximal effect
Procedure, shortened: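 Seed p53RE-bla cells at 4,000 per well; incubate 5 h at 37 C; add compound, human liver microsomes and NADPH; incubate 16 h at 37 C; add CellTiter-Glo; after 30 min at room temperature, read luminescence.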

[8] = p53 small molecule agonists, cell-based qHTS assay: qHTS cell viability counter screen (AID 1963581); note: nearly all actives have a fitted effect of over 45% in size
Procedure, shortened: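 Counter screen read by CellTiter-Glo luminescence (ATP content, 30 min at room temperature), run in the same wells as the beta-lactamase reporter read. HCT-116 p53RE-bla cells saw compounds for 16 h at 37 C.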

[9] = target: 5-hydroxytryptamine receptor 2A (Homo sapiens) (UniProt P28223); experiment: 5-hydroxytryptamine receptor 2A (HTR2A) small molecule antagonists, cell-based qHTS assay (AID 1963586); note: nearly all actives have a fitted effect of over 45% in size
Procedure, shortened: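 CHO cells stably expressing human HTR2A were plated for 18 h at 37 C, then loaded with calcium dye for 1 h. Compounds were preincubated 5 min at room temperature before DOI (4 nM solution) was added. Kinetic fluorescence was read for 3 min.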

[10] = target: 5-hydroxytryptamine receptor 2A (Homo sapiens) (UniProt P28223); experiment: 5-hydroxytryptamine receptor 2A (HTR2A) small molecule agonists, cell-based qHTS assay (AID 1963587); note: nearly all actives have a fitted effect of over 30% in size
Procedure, shortened: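 Kinetic calcium-flux fluorescence (2 min, 1 sec intervals) after compound addition in agonist mode. HTR2A-CHO cells were cultured 18 h, then dye-loaded 1 h at 37 C.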

[11] = cAMP Responsive Elements (CRE) small molecule agonists, cell-based qHTS assay (AID 1963590)
Procedure, shortened: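 Agonist mode: compound added to CRE-bla HEK 293T cells (2,000/well, 18 h after plating) for 3 h at 37 C/5% CO2. Reporter activity detected via FRET beta-lactamase substrate, 2 h room-temperature loading.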

[12] = cAMP Responsive Elements (CRE) small molecule antagonists, cell-based qHTS assay (AID 1963591; active = well fitted inhibition curve with a large enough effect in the signal ratio in the repeat runs, not every such curve was filed as active; the % refers to the signal ratio)
Procedure, shortened: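 Antagonist mode: compounds are added alongside the adenylyl cyclase activator NKH477 (0.25 uM final) to CRE-bla HEK293T cells for 3 h. LiveBLAzer FRET substrate, 2 h at room temperature, reports bla expression.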

[13] = target: Beta-2 adrenergic receptor (Homo sapiens) (UniProt P07550); experiment: Adrenergic beta2 receptor (ADRB2) small molecule antagonists, cell-based qHTS assay (AID 1963592); note: series mostly up to about 92 µM; nearly all actives have a fitted effect of over 50% in size
Procedure, shortened: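 Assay format: CHO-ADRB2 cells, 18-20hr seeding at 37C/5% CO2, then compound plus 1nM isoproterenol agonist mix for 0.5hr RT. Homogeneous time-resolved fluorescence cAMP detection after 1hr, expressed as 665/615 nm ratio.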

[14] = target: D(2) dopamine receptor (Homo sapiens) (UniProt P14416); experiment: Dopamine D2 receptor (DRD2) small molecule agonists, cell-based qHTS assay (AID 1963594); note: nearly all actives have a fitted effect of over 35% in size
Procedure, shortened: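 cAMP accumulation in DRD2-HEK293 cells measured by HTRF after 1 h detection; compounds added 10 min before NKH477 (200nM […]) forskolin-analogue stimulation, 30 min at room temperature, with Ro20-1724 present at 0.1 mM final.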

[15] = target: D(2) dopamine receptor (Homo sapiens) (UniProt P14416); experiment: Dopamine D2 receptor (DRD2) small molecule antagonists, cell-based qHTS assay (AID 1963595; active = well fitted inhibition curve with a large enough effect in the signal ratio in the repeat runs, with a control signal flat; the % refers to the signal ratio)
Procedure, shortened: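 HTRF cAMP read-out at 665 and 620 nm emission (340 nm excitation). Antagonist mode: compounds were tested against 12 nM quinpirole in DRD2-HEK293 cells, with 200 nM NKH477 raising cAMP and 0.1 mM Ro20-1724 blocking its breakdown.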

[16] = target: Muscarinic acetylcholine receptor M1 (Homo sapiens) (UniProt P11229); experiment: Cholinergic receptor muscarinic 1 (CHRM1) small molecule antagonists, cell-based qHTS assay (AID 1963588); note: nearly all actives have a fitted effect of over 40% in size
Procedure, shortened: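 Compounds were tested at 15 concentrations in three independent runs. Dye-loaded CHRM1-CHO cells were exposed 5 min at room temperature before stimulation by acetylcholine added at 50nM. Intracellular calcium was read kinetically on FDSS for 3 min.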

[17] = target: Muscarinic acetylcholine receptor M1 (Homo sapiens) (UniProt P11229); experiment: Cholinergic receptor muscarinic 1 (CHRM1) small molecule agonists, cell-based qHTS assay (AID 1963589); note: nearly all actives have a fitted effect of over 35% in size
Procedure, shortened: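 Agonist-mode calcium-flux screen: compounds at 15 concentrations, three independent runs, were pin-transferred onto dye-loaded human CHRM1-CHO cells. Fluorescence was then recorded kinetically every second over minutes.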

[18] = target: Beta-2 adrenergic receptor (Homo sapiens) (UniProt P07550); experiment: Adrenergic beta2 receptor (ADRB2) small molecule agonists, cell-based qHTS assay (AID 1963593);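 note: CHO cells stably overexpressing human ADRB2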
Procedure, shortened: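 CHO cells stably over-expressing ADRB2 were plated overnight at 37C, then dosed with compounds plus a stimulation mix containing 100uM IBMX and 25uM Ro-20-1724 for 0.5hr at room temperature. cAMP was measured by HTRF competition, 1hr.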

[19] = p53 small molecule agonists, cell-based qHTS assay with rat liver microsomes: qHTS cell viability counter screen (AID 1963580); note: nearly all actives have a fitted effect of over 45% in size
Procedure, shortened: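 Rat liver microsome (0.5 mg/mL final) and NADPH (0.5 mg/mL final) co-incubation with compounds for 16 h at 37 C on HCT-116 p53RE-bla cells; cytotoxicity taken from intracellular ATP luminescence.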

[20] = p53 small molecule agonists, cell-based qHTS assay (AID 1963582; active = well fitted activation curve with a large enough effect in the signal ratio in the repeat runs, not every such curve was filed as active; the % refers to the signal ratio)
Procedure, shortened: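 Read-out is beta-lactamase FRET fluorescence after 2 h at room temperature with LiveBLAzer B/G substrate. p53 response element-bla cells were treated 16 h at 37 C with compounds in DMSO, added 5 h after seeding.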

Measured: Potency

Sequence of KiSS-1 receptor (Homo sapiens) (Q969F8 whole entry, looked up): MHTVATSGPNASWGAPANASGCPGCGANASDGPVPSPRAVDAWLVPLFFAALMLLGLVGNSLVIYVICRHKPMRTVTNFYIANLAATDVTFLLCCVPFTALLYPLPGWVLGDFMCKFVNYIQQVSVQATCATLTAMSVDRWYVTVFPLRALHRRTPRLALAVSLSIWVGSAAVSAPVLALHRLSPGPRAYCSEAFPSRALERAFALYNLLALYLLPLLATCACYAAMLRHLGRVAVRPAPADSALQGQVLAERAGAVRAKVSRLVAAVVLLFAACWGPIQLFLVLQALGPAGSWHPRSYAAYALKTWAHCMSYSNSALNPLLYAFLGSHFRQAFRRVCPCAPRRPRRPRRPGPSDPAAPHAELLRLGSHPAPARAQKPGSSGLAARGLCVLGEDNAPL
Sequence of D(2) dopamine receptor (Homo sapiens) (P14416 whole entry, looked up): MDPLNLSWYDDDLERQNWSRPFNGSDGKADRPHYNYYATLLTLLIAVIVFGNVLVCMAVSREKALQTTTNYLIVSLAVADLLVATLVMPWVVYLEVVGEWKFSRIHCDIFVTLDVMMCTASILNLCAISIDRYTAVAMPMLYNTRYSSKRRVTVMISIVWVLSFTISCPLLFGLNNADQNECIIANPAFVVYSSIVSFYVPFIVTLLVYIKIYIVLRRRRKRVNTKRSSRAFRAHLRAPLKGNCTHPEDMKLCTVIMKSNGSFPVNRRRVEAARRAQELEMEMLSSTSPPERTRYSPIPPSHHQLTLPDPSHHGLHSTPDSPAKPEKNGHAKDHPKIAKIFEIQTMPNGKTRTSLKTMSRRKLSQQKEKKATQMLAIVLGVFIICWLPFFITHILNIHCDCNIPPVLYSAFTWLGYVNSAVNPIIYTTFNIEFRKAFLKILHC
Sequence of 5-hydroxytryptamine receptor 2A (Homo sapiens) (P28223 whole entry, looked up): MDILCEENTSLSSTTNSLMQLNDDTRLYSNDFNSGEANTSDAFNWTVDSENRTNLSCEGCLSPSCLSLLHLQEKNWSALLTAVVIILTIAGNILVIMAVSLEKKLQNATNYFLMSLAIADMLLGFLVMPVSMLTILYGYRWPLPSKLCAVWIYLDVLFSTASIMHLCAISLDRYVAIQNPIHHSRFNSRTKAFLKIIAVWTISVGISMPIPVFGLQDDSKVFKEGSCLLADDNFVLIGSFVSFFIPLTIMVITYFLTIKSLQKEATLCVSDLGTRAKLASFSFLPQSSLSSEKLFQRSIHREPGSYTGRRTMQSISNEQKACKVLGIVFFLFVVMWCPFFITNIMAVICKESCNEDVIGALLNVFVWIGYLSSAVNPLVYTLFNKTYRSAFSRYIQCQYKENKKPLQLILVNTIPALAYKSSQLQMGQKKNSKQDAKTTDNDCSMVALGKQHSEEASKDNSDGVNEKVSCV
Sequence of Gonadotropin-releasing hormone receptor (Homo sapiens) (P30968 whole entry, looked up): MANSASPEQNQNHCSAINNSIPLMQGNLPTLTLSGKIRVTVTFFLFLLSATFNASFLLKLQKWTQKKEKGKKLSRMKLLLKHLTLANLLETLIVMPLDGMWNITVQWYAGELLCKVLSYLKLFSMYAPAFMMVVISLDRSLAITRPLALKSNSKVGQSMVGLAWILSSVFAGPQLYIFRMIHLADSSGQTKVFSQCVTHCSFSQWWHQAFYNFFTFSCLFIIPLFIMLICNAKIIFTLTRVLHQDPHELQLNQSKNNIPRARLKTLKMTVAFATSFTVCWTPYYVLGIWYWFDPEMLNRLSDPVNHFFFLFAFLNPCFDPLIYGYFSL
Sequence of Muscarinic acetylcholine receptor M1 (Homo sapiens) (P11229 whole entry, looked up): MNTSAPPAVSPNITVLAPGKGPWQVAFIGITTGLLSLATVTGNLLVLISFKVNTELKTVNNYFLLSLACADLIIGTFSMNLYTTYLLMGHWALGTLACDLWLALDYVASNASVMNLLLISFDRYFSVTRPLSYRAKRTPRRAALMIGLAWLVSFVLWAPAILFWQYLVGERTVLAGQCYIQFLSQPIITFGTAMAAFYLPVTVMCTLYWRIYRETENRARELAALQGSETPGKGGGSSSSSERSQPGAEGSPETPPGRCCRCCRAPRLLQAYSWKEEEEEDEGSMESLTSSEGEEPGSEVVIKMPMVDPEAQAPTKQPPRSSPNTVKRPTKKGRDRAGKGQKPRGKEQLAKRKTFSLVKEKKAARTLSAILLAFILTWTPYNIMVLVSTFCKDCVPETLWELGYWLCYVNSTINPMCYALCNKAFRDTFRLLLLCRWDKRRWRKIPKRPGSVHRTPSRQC
Sequence of Beta-2 adrenergic receptor (Homo sapiens) (P07550 whole entry, looked up): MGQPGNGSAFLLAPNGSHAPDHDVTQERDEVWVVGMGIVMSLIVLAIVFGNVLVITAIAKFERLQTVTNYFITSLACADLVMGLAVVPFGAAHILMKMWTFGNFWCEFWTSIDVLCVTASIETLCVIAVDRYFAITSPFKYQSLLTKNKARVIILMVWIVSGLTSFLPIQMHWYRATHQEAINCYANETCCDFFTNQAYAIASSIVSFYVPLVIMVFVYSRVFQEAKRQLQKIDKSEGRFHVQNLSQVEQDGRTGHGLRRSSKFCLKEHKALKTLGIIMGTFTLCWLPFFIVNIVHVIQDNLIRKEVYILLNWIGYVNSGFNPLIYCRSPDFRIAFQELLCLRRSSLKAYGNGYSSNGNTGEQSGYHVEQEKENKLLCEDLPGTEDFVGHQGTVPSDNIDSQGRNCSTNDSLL

CN(C)c1ccc(C2(c3ccc(N(C)C)cc3)OC(=O)c3cc(N(C)C)ccc32)cc1
active: [7] 18.2 µM
not listed: [16] | [17] | [18] | [19] | [20]
inactive: all other assays above

CCCCC(CC)COC(=O)CCCCC(=O)OCc1ccccc1 (centres undefined)
not listed: [19] | [20]
inactive: all other assays above

Cc1ccc2nc(-c3ccc(N)cc3)sc2c1S(=O)(=O)O
active: [2] 10.7 µM | [6] 17.9 µM
not listed: [7] | [11] | [19] | [20]
inactive: all other assays above

NC(=O)N1C(=O)C(C(=O)c2cc(Cl)cs2)c2cc(F)c(Cl)cc21 (centres undefined)
active: [1] 24.3 µM
inactive: [2] | [3] | [4] | [5] | [6] | [8] | [9] | [17] | [14] | [15]

COCc1nnc(-c2ccc[n+]([O-])c2)n1-c1c(Cl)c(Cl)cc2[nH]c(=O)c(=O)[nH]c12
not listed: [6] | [15] | [20]
inactive: all other assays above

CNC(C)=O
not listed: [6] | [15] | [20]
inactive: all other assays above

O=C(O)[C@H](O)c1ccccc1
not listed: [6] | [12] | [14] | [17]
inactive: all other assays above

O=C1CC[C@@H](C(=O)O)N1
not listed: [6] | [20]
inactive: all other assays above

Cc1ccc(N)cc1S(=O)(=O)O
not listed: [6] | [20]
inactive: all other assays above

Cc1cccc(NC(=S)N(C)C)c1
not listed: [6] | [20]
inactive: all other assays above

CCCCCCC(=O)c1ccccc1
not listed: [6] | [20]
inactive: all other assays above

CN(C)C(=O)COC(=O)Cc1ccc(OC(=O)c2ccc(N=C(N)N)cc2)cc1
not listed: [6] | [20]
inactive: all other assays above

Nc1ccc2cc(S(=O)(=O)O)cc(O)c2c1N=Nc1ccccc1C(F)(F)F
not listed: [6] | [20]
inactive: all other assays above

CCCC1CCC(=O)CC1
not listed: [6] | [20]
inactive: all other assays above

CN(C)C(C)(C)CO
not listed: [6] | [20]
inactive: all other assays above
